According to PubChem BioAssay (NCATS):
Records with an inconclusive call do not appear. Values without a mark were called inactive. The call rests on the fitted dose curve; in most records, active means well fitted activation curve with a large enough effect; inconclusive means small, poorly fitted or top-dose-only effect; inactive means flat fitted curve, though single readings scatter.

Molecular target: Cellular tumor antigen p53 (Homo sapiens) (UniProt P04637)
Assay: Primary qHTS for small molecule compounds that upregulate eGFP-tagged delta133p53alpha (in C-terminal) cells. (AID 2060324);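 further: 0% = DMSO wells and 100% = 57.5 µM 5-azacytidine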
Conditions: NCI-H358 delta133p53alpha-eGFP (C-terminal tag), GFP fluorescence imaging, 24 h; series mostly up to 57.5 µM; GFP increase (activation): at the top concentration
Source text: Assay Development and Screening Technology
National Center for Advancing Translational Sciences (NCATS),
National Institute of Health (NIH), Rockville, Maryland
Cellular senescence (CS) is one of the hallmarks of aging and age-related diseases. Senescent cells are characterized by an irreversible growth arrest, an increase in senescence-associated beta-galactosidase (SA-beta-gal) activity and p16INK4a expression, an activation of the DNA damage response pathways, and the emergence of a senescence-associated secretory phenotype (SASP).
Delta133p53alpha, a human/primate-specific p53 protein isoform, delays or inhibits the induction of CS and SASP in various types of human cells, including progeria-derived fibroblasts, primary normal astrocytes, and CD8+ T lymphocytes. Induction of delta133p53alpha with small molecule compounds may provide therapeutic opportunities for inhibition of senescence/SASP-associated pathologies in progeria syndromes, astrocyte-mediated neuroprotection in neurodegenerative diseases, and possibly prevention and treatment of a wider range of senescence- and aging-associated diseases.
Here we report the development and validation of a cell-based quantitative high throughput screening (qHTS) assay in 1,536-well format. This qHTS assay uses the NCI-H358 cell line with doxycycline-inducible expression of enhanced green fluorescent protein (eGFP)-tagged delta133p53alpha, which allows efficient and highly quantitative measurement of the protein levels.
PROTOCOL TABLE (as described by Inglese J, Shamu CE and Guy RK. 2007)
SEQUENCE No. (e.g., 1, 2, 3, etc.); […] (e.g., Cells, Incubation, Reagent, etc.); VALUE; DESCRIPTION.
1; Cells; 4uL; 800 doxycycline treated cells / well in doxycycline-free media, 1536-well black, clear-bottom low base Aurora microplates.
2; Compounds; 23 nL; Kalypsis pin tool (Wako) equipped with 1536-well pin heads, 5-azacytidine positive control.
3; Incubation; 24 hr; 37C, 5% CO2; 95% relative humidity.
4; Aspiration; 1x; BioTek EL406 washer dispenser (Agilent).
5; Fixing; 3.5% paraformaldehyde, BioTek EL406 washer dispenser (Agilent).
6; Washing; 1x PBS; BioTek EL406 washer dispenser (Agilent).
7; Nuclei staining; 1:1000 dilution of Hoechst 33342 (Thermofisher), BioTek EL406 washer dispenser (Agilent).
8; Incubation; 20 min; in the dark at room temperature.
9; Washing; 2x, 1x PBS (ThermoFisher), BioTek EL406 washer dispenser (Agilent).
10; Reagent; 10 uL; 1x PBS per well, sealed with clear adhesive tape.
11; Detection; Fluorescence, Acumen eX3 laser scanning cytometer (STP Labtech), GFP filters […].
NOTES (numbers refer to sequence numbers above).
1. NCI-H358 cells expressing eGFP-tagged delta133p53alpha were grown in T75 culture flasks and treated with doxycycline for 24h, at 10 ng/ml for eGFP-D133p53a cells (N-terminal cell) and 100 ng/ml for D133p53a-eGFP cells (C-terminal cells). Cells were trypsinized, counted using a Counted 3 Automated Cell Counter (Thermo Fisher), and diluted to a concentration of 200,000 cells/ml. A Multidrop Combi Reagent Dispenser (ThermoFisher) was used to dispense 800 cells/well in […] of doxycycline-free media, into 1536-well black/clear bottom low base plates (AuroraMicroplates).
2. After plating cells, 23 nl of compound library, DMSO vehicle control or positive control (5-azacytidine) were transferred by Pin Tool (Wako). The plate map layout was the same for each plate: (column 1) non-doxycycline treated cells + DMSO vehicle control; (column 2) doxycycline treated cells + DMSO vehicle control baseline; (column 3) doxycycline treated cells + positive control 57.5 uM final concentration 5-azacytidine; (column 4) doxycycline treated cells + serial dilution of 5-azacytidine, 16-point 1:2 titration spanning 1.8 nM to […] final concentration; (columns 5-48) doxycycline treated cells + titration of library compounds.
3. Cells were incubated at 37 °C, 5 % CO2, 95% RH with breathable metal lid for 24h.
4-10. […] […]

Chain of Cellular tumor antigen p53 (Homo sapiens) (P04637 whole entry, looked up): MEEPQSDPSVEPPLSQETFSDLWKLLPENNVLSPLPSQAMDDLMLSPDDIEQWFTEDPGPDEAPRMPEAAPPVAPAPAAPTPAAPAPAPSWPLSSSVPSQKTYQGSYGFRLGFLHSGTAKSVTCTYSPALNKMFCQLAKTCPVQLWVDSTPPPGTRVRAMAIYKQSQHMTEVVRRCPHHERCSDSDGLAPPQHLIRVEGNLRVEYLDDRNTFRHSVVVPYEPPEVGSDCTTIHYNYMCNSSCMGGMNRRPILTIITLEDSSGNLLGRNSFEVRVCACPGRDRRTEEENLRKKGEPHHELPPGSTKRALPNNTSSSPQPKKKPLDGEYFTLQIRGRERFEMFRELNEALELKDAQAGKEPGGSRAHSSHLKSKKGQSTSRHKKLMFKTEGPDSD

Compound	GFP increase (activation)
CNCCc1c[nH]c2ccc(O)cc12	-4.67%
CCCN1CCO[C@@H]2c3cc(O)ccc3OC[C@H]21	-2.78%
NCCc1ccc(S(=O)(=O)F)cc1	25.5%
Cc1nccc2c1[nH]c1ccccc12	-3.71%
C=CCN1CC[C@]23CCCCC2[C@H]1Cc1ccc(O)cc13 (stereo not given in full)	0.0659%
NC(=O)CI	-0.997%
c1ccc2sc(C3(N4CCCCC4)CCCCC3)cc2c1	3.12%
CCCN(CCC)C1CCc2cccc(O)c2C1 (stereo not given)	-2.01%
Nc1cc2c(ncn2CCOCP(=O)(O)O)c(=O)[nH]1	0.644%
Cn1cnc(CCN)c1	-2.69%
NC(CCP(=O)(O)O)C(=O)O (stereo not given)	1.98%
CCCN1CCC[C@@H](c2cccc(O)c2)C1	-9.98%
C[C@]12CCC3C(CC[C@H]4C[C@H](O)CC[C@]34C)C1CC[C@@H]2C(=O)CO (stereo not given in full)	0.482%
CCS(=O)(=O)Nc1cccc(C(=C2CCCCC2)c2cnc[nH]2)c1	4.71%
C[C@H](Cc1ccc2c(c1)OC(C(=O)O)(C(=O)O)O2)NC[C@H](O)c1cccc(Cl)c1	-11.4%
NCc1cc(=O)[nH]o1	-3.46%
N[C@@H](Cn1oc(=O)[nH]c1=O)C(=O)O	-2.42%
CC(=O)c1c(O)c(C)c(O)c(Cc2c(O)c3c(c(C(=O)/C=C/c4ccccc4)c2O)OC(C)(C)C=C3)c1O	-8.15%
CC12NC(Cc3ccccc31)c1ccccc12 (stereo not given)	-13.9%
NCCc1c[nH]c2ccccc12	0.0588%

Compound	GFP increase (activation)
NCC(O)c1cc(O)c(O)cc1F (stereo not given)	-4.91%
CCCCCCCCCCCCCC(=O)O[C@@H]1[C@@H](C)[C@@]2(O)[C@@H](C=C(CO)C[C@@]3(O)C(=O)C(C)=C[C@@H]23)C2C(C)(C)[C@@]21OC(C)=O (stereo not given in full)	19%
CC(C)=CCOc1c2occc2cc2ccc(=O)oc12	-14.5%
CCCN(CCC)[C@@H]1CCc2cccc(O)c2C1	1.11%
NC(=O)CN1CCCC1=O	-3.75%
NCCc1c[nH]c2ccc(C(N)=O)cc12	0.719%
Clc1ccc(N2CC3CCC(C2)N3)nn1	6.39%
CN(N=O)c1ccc(O)c(O)c1	10.1%
O=C(N[C@H]1CN2CCC1CC2)c1ccc(Cl)cc1	16.5%
C[N+]1(C)CCc2cc3c(cc2[C@H]1[C@@H]1OC(=O)c2c1ccc1c2OCO1)OCO3	-4.61%
O=C1CC[C@@]2(O)C3Cc4ccc(O)c5c4C2(CCN3CC2CC2)[C@H]1O5 (stereo not given in full)	-8.86%
CN1CC[C@@]2(C)c3cc(O)ccc3N(C)C12 (stereo not given in full)	0.308%
N#CC(C#N)=Cc1ccc(O)c(O)c1	-13.6%
O=P1(N(CCCl)CCCl)NCCCO1 (stereo not given)	-2.08%
NC(CP(=O)(O)O)C(=O)O (stereo not given)	2.96%
O=S1(=O)N(CCN2CC=C(c3c[nH]c4cc(F)ccc34)CC2)c2cccc3c2N1CCC3	2.62%
COc1ccc2c(c1)C13CCCCC1C(C2)N(C)CC3 (stereo not given)	-0.931%
Oc1ccc2c3c1O[C@H]1c4[nH]c5ccccc5c4C[C@@]4(O)C(C2)N(CC2CC2)CCC314 (stereo not given in full)	7.14%
NC(C(=O)O)c1cc(=O)[nH]o1 (stereo not given)	19.9%
C[N+]1(C)CCN(c2ccccc2)CC1	-10%
